# Experimental data as given in PubChem BioAssay AID1942 (Johns Hopkins Ion Channel Center, 2009).
# Out of some 2,400 compounds screened, about 580 (24%) were called active. A selection follows. Unmarked numbers belong to inactive results.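 The calls were made as follows: active = activity change at or above the mean plus 3 SD of buffer wells without dofetilide, per plate; inactive = the rest.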
# Molecular target: Potassium voltage-gated channel subfamily KQT member 2 (Rattus norvegicus) (UniProt O88943)
# Assay: KCNQ2 potentiation in CHO cells – cell-based, FluxOR thallium flux, counter-screen for hERG block protector project, confirmation (AID 1942);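 also: normalized value minus buffer-control mean plus three SD of buffer wells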
# Conditions: FluxOR thallium flux fluorescence, at 10 µM, stronger effect = higher value
# Potassium voltage-gated channel subfamily KQT member 2 (Rattus norvegicus), sequence (O88943 whole entry, looked up): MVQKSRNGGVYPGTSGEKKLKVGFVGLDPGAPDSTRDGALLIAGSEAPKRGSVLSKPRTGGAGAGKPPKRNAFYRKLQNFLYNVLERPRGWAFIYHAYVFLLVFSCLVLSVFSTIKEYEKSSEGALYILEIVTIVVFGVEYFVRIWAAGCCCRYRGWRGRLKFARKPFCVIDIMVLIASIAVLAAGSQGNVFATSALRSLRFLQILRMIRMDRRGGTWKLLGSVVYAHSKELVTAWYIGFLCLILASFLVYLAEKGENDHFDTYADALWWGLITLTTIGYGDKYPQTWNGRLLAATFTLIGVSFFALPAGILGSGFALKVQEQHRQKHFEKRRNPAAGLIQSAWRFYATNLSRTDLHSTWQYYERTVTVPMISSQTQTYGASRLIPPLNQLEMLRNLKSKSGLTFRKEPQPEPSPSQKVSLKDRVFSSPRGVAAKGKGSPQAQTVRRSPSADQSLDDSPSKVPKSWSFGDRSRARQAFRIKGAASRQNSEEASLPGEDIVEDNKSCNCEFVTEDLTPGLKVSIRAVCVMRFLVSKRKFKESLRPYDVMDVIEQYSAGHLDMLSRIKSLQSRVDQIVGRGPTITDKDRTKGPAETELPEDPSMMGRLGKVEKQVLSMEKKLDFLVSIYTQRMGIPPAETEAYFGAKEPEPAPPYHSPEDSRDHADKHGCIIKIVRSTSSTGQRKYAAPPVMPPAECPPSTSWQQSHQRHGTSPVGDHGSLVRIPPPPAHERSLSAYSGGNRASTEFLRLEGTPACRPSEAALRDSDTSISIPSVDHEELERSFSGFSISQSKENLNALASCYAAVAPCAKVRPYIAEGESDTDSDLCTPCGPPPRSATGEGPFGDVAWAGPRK
row,Compound,"activity change, less the hit threshold"
1,COc1ccc(OC(=O)Cc2cccc3ccccc23)cc1,-8.5%
2,CCOC(=O)N1CCN(C(=O)c2ccc(C)c(S(=O)(=O)Nc3ccccc3)c2)CC1,4% (active)
3,Oc1ccc(N=Nc2ccc3c(c2)OCCO3)c2ncccc12,-11.2%
4,COc1ccc(NC(=O)CNC(=O)c2cccs2)cc1Cl,-13.7%
5,Cc1nn(Cc2ccccc2)c2c1C(c1cccnc1)C(C#N)=C(N)O2 (configuration not stated),-10.8%
6,Nc1ccc2nc(-c3cccs3)[nH]c2c1,-8.8%
7,O=C1CC(c2ccccc2)c2cccc(F)c21 (configuration not stated),-11.3%
8,Cc1cc(=O)[nH]c(=S)n1-c1ccccc1,-31%
9,CC(NC(=O)C1CCN(S(=O)(=O)c2cccc3cccnc23)CC1)c1ccccc1 (configuration not stated),0.9% (active)
10,CSc1ccccc1NC(=S)NCc1ccc(Cl)cc1,-17.2%
11,C=CCn1c(=S)[nH]c2sc3c(c2c1=O)CCCC3,46.1% (active)
12,O=C(Nc1ncc(Cc2ccc(C(F)(F)F)cc2)s1)c1ccc(-c2cccc([N+](=O)[O-])c2)o1,-12.3%
13,Cc1cc(O)c(/C=N/OCc2ccc(Cl)cc2Cl)c(=O)o1,-19.1%
14,COc1ccc(NC(=S)NC(=O)c2csnn2)cc1,52.2% (active)
15,O=C(O)c1cccc2cc(-c3ccccc3)oc(=O)c12,-17.7%
16,CN(Cc1cnn(C)c1)C(=O)C1CCC(=O)N(Cc2cccc(C(F)(F)F)c2)C1 (configuration not stated),-19.6%
17,Cc1cc(C(=O)CCC(=O)NC(C)c2ccc(S(N)(=O)=O)cc2)c(C)s1 (configuration not stated),-10%
18,CCOc1ccc(Nc2ccc([N+](=O)[O-])c3nonc23)cc1,-4.2%
19,O=C(Cn1nnc(-c2cccc(C(F)(F)F)c2)n1)N1CCCCCC1,13.3% (active)
20,O=C(Cn1c(=O)oc2ccccc21)Nc1ccc(F)c(F)c1,-17.1%
21,CC(C)Oc1ccc(CNC(=O)C2CCN(C(=O)N3CCOc4ccccc43)CC2)cc1,-20.2%
22,O=C(c1cccs1)N1CCN(C23CC4CC(CC(C4)C2)C3)CC1,-10.7%
23,Cc1ccc(Nc2cc(C)nn2-c2nc(C)cc(=O)[nH]2)cc1,68.6% (active)
24,CSc1nc2c(c(=O)[nH]1)C(c1ccc(F)cc1)CC(=O)N2 (configuration not stated),-16.4%
25,CC(NC(=O)c1ccncc1)C(C)(C)C (configuration not stated),2.9% (active)

row,Compound,"activity change, less the hit threshold"
1,Nc1cc(N)nc(SCc2cc(=O)oc3cc4c(cc23)CCC4)n1,-20.8%
2,O=C(NC1CCCCC1)c1ccc(COCC(F)(F)F)o1,-5%
3,Cc1nc2ccccc2n1-c1ccccc1,-4.2%
4,CCOc1cccc(Nc2cc3n(c(=O)n2)CCc2cc(OC)c(OC)cc2-3)c1,-19.8%
5,O=C(CCCOc1ccc(Cl)cc1Cl)Nc1ccccc1C(=O)O,-39.2%
6,COc1ccc(-c2cc(C(F)(F)F)nc(SCC(=O)NCc3cccs3)n2)cc1,-14.1%
7,CCOC(=O)C1=C(Cn2cnc3ccccc32)NC(=O)NC1c1cc(C)ccc1C (configuration not stated),-19.4%
8,O=C(Nc1ccc(N2CCOCC2)cc1)c1ccc(S(=O)(=O)N2CCCCC2)cc1,-20.8%
9,O=S(=O)(Nc1nc(-c2sccc2Cl)cs1)c1cc(Cl)ccc1Cl,105% (active)
10,S=C(NCCc1ccccc1)N/N=C/c1c(Cl)cccc1Cl,-18.4%
11,COc1cccc(OCC(=O)NNC(=O)C(=O)Nc2cccc(C)c2)c1,33.1% (active)
12,CC(C)(C)C1(O)CC(C(F)(F)F)=NN1C(=O)Cc1ccc([N+](=O)[O-])cc1 (configuration not stated),-20.8%
13,Cc1ccccc1OCC(=O)NNC(=O)c1ccc2c(=O)n3c(nc2c1)CCC3,-15.4%
14,O=C(NNC(=O)c1ccc(Cl)cc1Cl)c1cnccn1,-19.5%
15,CCOC(=O)c1sc2ncnc(NCC(c3cccs3)N(C)C)c2c1C (configuration not stated),39.2% (active)
16,CCOC(=O)c1nnn(CC(=O)Nc2ccccc2OC)c1C(=O)OCC,-15.8%
17,COc1cccc(N2CCN(CC(=O)NC(=O)NCc3ccco3)CC2)c1,-11.4%
18,CCOC(=O)N1CCN(C(=O)CN(c2ccc(OCC)cc2)S(C)(=O)=O)CC1,-17.4%
19,S=c1[nH]c(-c2ccc(Cl)cc2)cs1,119% (active)
20,CCOc1ccccc1NC(=S)NC(=O)c1ccco1,-5.9%
21,CC(C)Oc1cc(S(=O)(=O)N2CCCCC2)ccc1N,-15.7%
22,CC(/C=C1\SC(=S)N(NS(=O)(=O)c2ccccc2)C1=O)=C\c1ccccc1,18.1% (active)
23,CCn1ncc(Cl)c1C(=O)NC(=S)Nc1ccccc1Br,29.9% (active)
24,CCOc1ccc(C(C)NC(=S)NC2CCCCC2)cc1 (configuration not stated),9.5% (active)
25,Cc1ccccc1NC(=O)CN1C(=O)S/C(=C\c2ccc(-c3cc(C(=O)O)ccc3C)o2)C1=O,-10.8%

row,Compound,"activity change, less the hit threshold"
1,Nc1ncnc(NC2CCS(=O)(=O)C2)c1[N+](=O)[O-] (configuration not stated),-11.2%
2,CCc1ccc2c(c1)c(N=NC1=NC(=O)CS1)c(O)n2CC,26.5% (active)
3,OC(CCN1CCOCC1)c1ccccc1 (configuration not stated),-33.4%
4,CCOC(=O)CP(=O)(c1ccccc1)c1ccccc1,-20%
5,CCOc1cc(N2CCOCC2)c(OCC)cc1NC(=O)Cn1nc(C)c([N+](=O)[O-])c1C,-16.6%
6,O=C(/C=C/c1ccccc1)Nc1ccc(C(=O)N2CCCCC2)cc1,-11.4%
7,CCN(CC)CCOC(=O)C(c1ccccc1)c1ccccc1,-11.4%
8,CC(C)(C)c1cc(C(=O)NNC(=O)c2ccc(Cl)cc2)no1,24% (active)
9,CCN1C(=O)/C(=C/c2ccc(C)s2)NC1=S,36.1% (active)
10,CCC(C)(C(=O)NC1CCCC1)N(C(=O)c1ccccn1)c1ccccc1 (configuration not stated),-13%
11,CC(C)n1c(=S)[nH]c2scc(-c3cccs3)c2c1=O,97.6% (active)
12,O=c1c([N+](=O)[O-])c(N2CCCCC2)c2ccccc2n1-c1ccccc1,-20.7%
13,Cc1ccsc1/C=N/NC(=O)CNC(=O)c1ccccc1,-13.4%
14,O=C(Nc1nnc(-c2ccc3c(c2)CCCC3)o1)C1COc2ccccc2O1 (configuration not stated),4.3% (active)
15,COc1ccc(CCNC(=O)CSc2ccc3nnc(CCNC(=O)c4ccccc4)n3n2)cc1OC,-18.6%
16,CCC(NS(=O)(=O)c1ccc(OC)cc1)C(=O)O (configuration not stated),-16.1%
17,Cn1c(NNC(=O)C(c2ccccc2)c2ccccc2)cc(=O)n(C)c1=O,-1.8%
18,Cc1cccc(C(=O)NC(=S)N2CCc3ccccc3C2)c1,20.8% (active)
19,CCC(=O)Nc1ccc(N2CCOCC2)c(S(=O)(=O)Nc2ccc(OC)cc2)c1,-22.6%
20,CC/C(=N\NC(=S)Nc1cccc(C)c1)c1ccccc1,-13%
21,O=C(NC(=S)Nc1nc(-c2ccc(Br)cc2)cs1)c1ccco1,-18.5%
22,Cc1c(-c2ccccc2)sc2nc[nH]c(=S)c12,43.6% (active)
23,S=C(Nc1ccccc1)Nc1nc2ccccc2n1CCOc1ccccc1,-19.7%
24,S=c1nc[nH]c2c1sc1nc(-c3ccccc3)c3c(c12)CCCC3,-4.2%
25,O=C(NC(=S)N1CCCc2ccccc21)c1ccc([N+](=O)[O-])cc1,15.1% (active)

row,Compound,"activity change, less the hit threshold"
1,CCOc1cccc(C(=O)Nc2ccc3[nH]ncc3c2)c1,-15.8%
2,O=C(NC(=S)Nc1ccccc1)c1ccc(Br)o1,3.3% (active)
3,CCCCCCc1cc2cc(-c3nnc(-c4ccccc4)o3)c(=O)oc2cc1O,-23.8%
4,CC(C)(C)C(=O)NC(=S)N1CCOCC1,-8%
5,Cc1ccccc1Cc1c(C)nc2c(C(=O)NCc3ccc4c(c3)OCO4)cnn2c1C,-18.7%
6,CCc1ccc2[nH]c(=O)c(-c3ccccc3)c(O)c2c1,-20.4%
7,COc1ccc(/C=N/NC(=O)C(=O)N2CCCC2)cc1,-5%
8,CCCOc1ccc(C(=O)NNC(=S)NC(=O)c2ccco2)cc1,-27.6%
9,Cc1cc(C(F)(F)F)c2sc(N)nc2n1,-4.4%
10,Cc1ccc(-c2nc(CS(=O)(=O)CC(=O)NCCN3CCOCC3)c(C)o2)cc1,-12.6%
11,CCN1CCN(C(=O)c2ccc(Cn3c(=O)[nH]c4cc(OC)c(OC)cc4c3=O)cc2)CC1,-7.7%
12,Cc1ccsc1CN(C(=O)c1ccc([N+](=O)[O-])cc1)C1CCS(=O)(=O)C1 (configuration not stated),-17.5%
13,C=C(C)CSc1nnc2[nH]c(=O)cc(N)n12,-18.3%
14,O=C(NC(=S)N1CCCc2ccccc21)c1ccccc1,-7.9%
15,CCC(=O)N(CC)c1nc(-c2ccc(OC)cc2)cs1,30.9% (active)
16,COc1ccc(CCNS(=O)(=O)c2csc(C(N)=O)c2)cc1OC,-18.8%
17,C[n+]1ccccc1COc1ccc(C(C)(C)C)cc1,-21.7%
18,O=C(NC(=S)Nc1ccccn1)c1cc(-c2ccccc2)nc2ccccc12,-12%
19,Oc1c(Br)cc(Br)cc1C=Nc1ccc2c(c1)OCCO2,-1.5%
20,Cc1nonc1OCCNc1ccc([N+](=O)[O-])cc1,-8.5%
21,c1ccc(CCCNc2ncnc3nc[nH]c23)cc1,30.4% (active)
22,O=C(CCCc1c[nH]c2ccccc12)Nc1ccc(S(=O)(=O)Nc2ncccn2)cc1,-22%
